# High-throughput results deposited in PubChem by National Center for Advancing Translational Sciences (NCATS).
# Hits are enriched below; roughly 2.3% of the tested compounds scored in any of these assays.
# AmpC inh detg: AmpC beta-lactamase inhibition with detergent present; AmpC hydrolysis of nitrocefin, absorbance 480 nm, 0.01% Triton; Potency, µM (top dose mostly 114 µM), usual class: inhibitors; 0.041% of 370,000 active; AID 485294; note: nearly all actives have a fitted effect of over 25% in size
# Target sequence (P00811 whole entry, looked up): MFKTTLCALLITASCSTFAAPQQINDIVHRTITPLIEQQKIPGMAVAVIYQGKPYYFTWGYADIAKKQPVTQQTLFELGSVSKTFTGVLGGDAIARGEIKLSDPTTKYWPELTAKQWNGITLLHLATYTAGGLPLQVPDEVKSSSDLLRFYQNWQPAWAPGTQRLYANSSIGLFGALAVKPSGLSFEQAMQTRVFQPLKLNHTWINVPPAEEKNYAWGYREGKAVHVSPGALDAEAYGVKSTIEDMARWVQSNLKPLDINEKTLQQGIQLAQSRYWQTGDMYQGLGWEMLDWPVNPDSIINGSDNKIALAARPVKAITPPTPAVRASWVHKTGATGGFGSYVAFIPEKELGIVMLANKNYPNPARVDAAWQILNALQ
#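 AmpC (5.3 nM in the dispensed reagent) in 20 mM phosphate pH 7.0 with 0.01% (detergent screen) or 0.0001% Triton X-100 was preincubated with compounds for 15 min at room temperature. Nitrocefin was then added from an 800 uM solution, and hydrolysis was followed at 480 nm.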
# AmpC inh no detg: AmpC beta-lactamase inhibition without detergent. AmpC nitrocefin hydrolysis, absorbance 480 nm, 0.0001% Triton. Potency, µM (doses to about 57.1 µM), hits mostly inhibitors. 0.52% of 330,000 active. AID 485341; note: nearly all actives have a fitted effect of over 20% in size
#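 20 mM phosphate pH 7.0 + 0.01% (detergent screen) or 0.0001% Triton X-100; 5.3 nM AmpC reagent; cpd preinc 15 min RT; nitrocefin (800 uM stock) to start; A480 q20 s × 4 min; Activity was normalised to no-enzyme and no-compound control wells.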
# AMA1 RON2 block: inhibitors of Plasmodium falciparum AMA1-RON2 interaction | AlphaScreen AMA1-biotinylated RON2 peptide binding | Potency, µM (series often up to 58.2 µM), most hits filed as inhibitors | 0.2% of 360,000 active | AID 720542; note: nearly all actives have a fitted effect of over 45% in size
#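 AMA1 (3D7) with his tag at 25 nM final met compounds first, then biotinylated RON2 peptide at 25 nM; detection used donor plus acceptor beads, 10 µg/mL apiece, read by AlphaScreen after 30 min at room temperature.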
# Lassa entry inh: blocks Lassa virus binding to or entry into cells. Lassa virus pseudotype entry inhibition, cell reporter. Potency, µM (highest dose often 37.9 µM), usual class: inhibitors. 1.2% of 300,000 active. AID 540256; calls by dose curve; tested in HEK293 cells; note: nearly all actives have a fitted effect of over 50% in size
# Marburg entry inh: blocks Marburg virus binding to or entry into cells; Marburg virus pseudotyped entry inhibition, cell reporter; 1.8% of 300,000 active; Potency, µM (highest dose often 37.8 µM), usual class: inhibitors; AID 540276; calls by dose curve; tested in HEK293 cells
# Hits are given with their value; i = inactive; ? = inconclusive; nt = no result given. Unless noted, calls come from the whole dose curve; as a rule, active = well fitted curve in the direction sought with a large enough effect; inconclusive = small, poorly fitted or top-dose-only effect, or another doubt; inactive = no such curve, though single readings can be large; an effect the other way counts as inactive or inconclusive.
SMILES,AmpC inh detg,AmpC inh no detg,AMA1 RON2 block,Lassa entry inh,Marburg entry inh
O=S(=O)(c1ccc2c(c1)C(=NO)c1cc(S(=O)(=O)N3CCCCC3)ccc1-2)N1CCCCC1,i,i,i,6.3µM,?
COc1cccc(CNS(=O)(=O)c2ccc(N3CCCCS3(=O)=O)cc2)c1,i,nt,nt,i,nt
Fc1ccccc1N1CCN(C2CCN(Cc3c[nH]c4ccccc34)CC2)CC1,i,i,i,?,9.2µM
O=C(CN1c2ccccc2Sc2ccccc21)N/N=C/c1ccccc1,i,i,i,?,?
O=C(c1cnc(N2CCN(c3ncccn3)CC2)c2ccccc12)N1CCN(c2ccccn2)CC1,i,i,i,11µM,?
COc1ccccc1CC(=O)Nc1ccc([N+](=O)[O-])cc1O,i,i,i,6.31µM,?
CCc1nnc(NC(=O)CC(CN(C)S(=O)(=O)c2ccccc2)c2ccccc2)s1 (configuration not stated),?,40µM,i,nt,nt
Cc1cccc(CN2CCN(CC(=O)Nc3c(C)cccc3C)S2(=O)=O)c1,i,nt,nt,i,nt
COc1ccc2c(c1)CC(N1CCN(C)CC1)c1cc(OC)ccc1S2 (configuration not stated),nt,nt,i,?,4µM
Cc1ccc(N(C(=O)CCC(=O)Nc2nccs2)C(C(=O)NC(C)(C)C)c2ccc(O)cc2)cc1 (configuration not stated),i,i,i,i,8.91µM
CCC(C)n1c(SCC(=O)Nc2cc(C)on2)nc2ccccc2c1=O (configuration not stated),i,i,i,i,3.98µM
C[C@H]1c2cccc(O)c2C(O)=C2C(=O)[C@]3(O)C(O)=C(C(N)=O)C(=O)[C@@H](N(C)C)C3[C@@H](O)C21 (some centres not stated),i,i,i,nt,nt
Cc1ccccc1NC(=S)NC(=O)/C=C/c1ccco1,i,5.6µM,i,i,i
CCOC(=O)NN=C1C[C@@H](O)[C@@H](O)[C@@H]2[C@H]3C(=O)N(C[C@@H]4CCCO4)C(=O)[C@@H]3CC[C@H]12,nt,nt,nt,nt,i
Cc1cc(N2CCCCC2)nc(NCc2ccccc2)n1,i,i,i,?,3.16µM
Cc1ccc(-n2c(-c3ccccc3)c[n+]3c2CCc2ccccc2-3)c(C)c1,i,i,i,1µM,?
Cc1cccc(OCC(O)Cn2c(=N)n(Cc3ccccc3)c3ccccc32)c1 (configuration not stated),i,i,i,nt,nt
CC(C)Cc1cc(C(=O)NCCN2CCOCC2)no1,?,0.501µM,i,nt,nt
CC(C)C(c1nnnn1Cc1ccc(F)cc1)N1CCN(Cc2ccc3c(c2)OCO3)CC1 (configuration not stated),?,i,i,?,12.6µM
COc1ccc(CNC(=O)c2cc3c(=O)n4ccccc4nc3n(Cc3ccco3)c2=N)cc1,nt,nt,nt,nt,i
COc1cc(C(=O)Nc2ccc(-c3nc4ccccc4o3)c(O)c2)cc(OC)c1OC,i,nt,nt,i,nt
Cc1ccc(C(c2nnnn2Cc2cccs2)N2CCN(Cc3ccc4c(c3)OCO4)CC2)cc1 (configuration not stated),i,i,i,11.2µM,?
Cc1cc(C)cc(NS(=O)(=O)c2ccc(-c3cc(C)no3)cc2)c1,i,nt,nt,?,nt
C=C(C(=O)c1ccccc1)C(CC(=O)c1ccccc1)c1ccccc1 (configuration not stated),i,i,i,10µM,?
COc1ccc([C@H]2C[C@@H](O)[C@H](n3cc(-c4ccc(F)cc4)nn3)CN2Cc2cccs2)cc1,nt,nt,nt,nt,8.87µM
SMILES,AmpC inh detg,AmpC inh no detg,AMA1 RON2 block,Lassa entry inh,Marburg entry inh
CCCCN(CC)CCCNC(=O)c1cc2c(=O)[nH]c3ccccc3c2s1,i,i,i,i,7.1µM
O=S(=O)(c1ccc(S(=O)(=O)N2CCCC2)cc1)N1CCCCCC1,i,i,i,i,i
COc1ccc(CC(=O)Nc2sc3c(c2C(=O)Nc2ccc(C)cc2)CCCCC3)cc1,i,nt,nt,i,nt
O=C(CCCn1c(=O)c2cccn2c2ccccc21)Nc1cccc(Cl)c1,i,nt,nt,?,nt
O=C(Cn1c(=O)n(Cc2ccco2)c(=O)c2sc3ccccc3c21)Nc1ccc(F)cc1F,i,nt,nt,i,i
CCOC(=O)CCCCC(=O)c1[nH]c(=O)[nH]c1Cn1cnc2ccccc21,i,i,37.7µM,i,i
CCOc1ccc(C(=O)NCC(c2ccc3c(c2)OCO3)N2CCN(C)CC2)cc1 (configuration not stated),i,nt,nt,i,nt
